How the values were obtained:
Assay in all cases: DAPPL (digital affinity profiling via proximity ligation, sequencing); 10 mM Tris-HCl pH 7.5, 50 mM NaCl, 1 mM DTT, 4% glycerol, room temperature, 30 min; GST-TFs on glutathione beads, 16-mer random dsDNA library, 0.1% formaldehyde crosslink after washing; high values mean tight binding
Conditions in all cases: protein: recombinant; tags: N-terminal GST; dsDNA, one strand shown
ETV1 = ETV1 (Homo sapiens, UniProt P50549 1-477)
Summary of the method: (§1)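 Beads coated with glutathione captured GST-fused human transcription factors that had been expressed in yeast, and the factors were then given DNA barcodes and pooled with a tag-only sample. The pools were incubated with 200 nmole of a random double-stranded 16-mer DNA library in Tris/NaCl/DTT/glycerol buffer for 30 min at room temperature, washed, crosslinked with 0.1% formaldehyde and proximity-ligated with BsaI/T4 ligase at 37 °C for 1 h. PCR amplification and Illumina NextSeq500 sequencing came last. Binding signal is each hexamer's read frequency for a factor divided by its frequency for the tag-only sample.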

ERF = biological target: T1, ERF (Homo sapiens, UniProt P50548 1-548)
T1 sequence: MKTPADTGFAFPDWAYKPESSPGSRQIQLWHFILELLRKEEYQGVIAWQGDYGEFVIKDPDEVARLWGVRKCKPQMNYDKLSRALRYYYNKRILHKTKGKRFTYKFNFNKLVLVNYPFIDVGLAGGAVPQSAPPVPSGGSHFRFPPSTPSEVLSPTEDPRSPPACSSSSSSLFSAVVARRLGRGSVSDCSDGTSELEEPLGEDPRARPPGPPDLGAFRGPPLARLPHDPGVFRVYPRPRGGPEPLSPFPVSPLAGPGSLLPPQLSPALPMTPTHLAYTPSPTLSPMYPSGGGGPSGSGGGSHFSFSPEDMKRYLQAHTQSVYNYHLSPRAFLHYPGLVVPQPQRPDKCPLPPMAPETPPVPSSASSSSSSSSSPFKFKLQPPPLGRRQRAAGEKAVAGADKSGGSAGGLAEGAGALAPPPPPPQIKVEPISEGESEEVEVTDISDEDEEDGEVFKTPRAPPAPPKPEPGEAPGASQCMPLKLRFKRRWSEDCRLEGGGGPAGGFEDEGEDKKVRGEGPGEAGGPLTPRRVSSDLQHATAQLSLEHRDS
Summary of the method: as §1

ETV3L = biological target: T2, ETV3L (Homo sapiens, UniProt Q6ZN32 1-361)
T2 sequence: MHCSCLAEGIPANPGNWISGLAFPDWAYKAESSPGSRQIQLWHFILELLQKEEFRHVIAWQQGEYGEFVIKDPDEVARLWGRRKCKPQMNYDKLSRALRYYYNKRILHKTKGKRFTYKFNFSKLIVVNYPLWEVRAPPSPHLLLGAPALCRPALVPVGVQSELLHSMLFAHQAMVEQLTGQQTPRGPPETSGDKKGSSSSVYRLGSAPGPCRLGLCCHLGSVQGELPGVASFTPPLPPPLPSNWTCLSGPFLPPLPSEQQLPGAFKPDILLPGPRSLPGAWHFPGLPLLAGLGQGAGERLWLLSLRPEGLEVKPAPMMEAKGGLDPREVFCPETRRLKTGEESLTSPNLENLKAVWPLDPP
Summary of the method: as §1

ETS2 = biological target: T3, ETS2 (Homo sapiens, UniProt P15036 1-469)
T3 sequence: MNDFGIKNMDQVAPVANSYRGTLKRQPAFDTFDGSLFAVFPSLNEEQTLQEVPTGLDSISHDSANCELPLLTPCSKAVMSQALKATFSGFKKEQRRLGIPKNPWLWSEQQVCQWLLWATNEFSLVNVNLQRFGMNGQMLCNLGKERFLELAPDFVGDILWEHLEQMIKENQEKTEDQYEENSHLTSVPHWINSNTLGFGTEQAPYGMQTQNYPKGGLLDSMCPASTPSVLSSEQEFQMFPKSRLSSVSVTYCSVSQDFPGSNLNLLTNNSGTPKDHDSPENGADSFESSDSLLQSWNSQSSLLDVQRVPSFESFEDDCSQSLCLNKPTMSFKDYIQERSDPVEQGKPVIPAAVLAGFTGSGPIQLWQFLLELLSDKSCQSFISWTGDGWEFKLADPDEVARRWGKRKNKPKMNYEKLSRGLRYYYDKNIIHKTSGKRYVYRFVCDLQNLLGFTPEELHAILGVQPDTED
Summary of the method: as §1

SPDEF = biological target: T4, SPDEF (Homo sapiens, UniProt O95238 1-335)
T4 sequence: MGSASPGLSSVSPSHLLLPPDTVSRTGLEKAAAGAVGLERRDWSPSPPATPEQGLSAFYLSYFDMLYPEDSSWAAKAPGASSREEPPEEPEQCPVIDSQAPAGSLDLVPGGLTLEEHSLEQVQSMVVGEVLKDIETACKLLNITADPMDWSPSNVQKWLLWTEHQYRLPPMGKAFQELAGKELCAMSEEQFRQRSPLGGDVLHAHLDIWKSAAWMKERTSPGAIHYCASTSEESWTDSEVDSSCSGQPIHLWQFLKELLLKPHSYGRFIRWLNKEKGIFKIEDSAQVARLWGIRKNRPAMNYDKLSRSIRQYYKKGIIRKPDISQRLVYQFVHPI
Summary of the method: as §1

ETV7 = biological target: T5, ETV7 (Homo sapiens, UniProt Q9Y603 1-341)
T5 sequence: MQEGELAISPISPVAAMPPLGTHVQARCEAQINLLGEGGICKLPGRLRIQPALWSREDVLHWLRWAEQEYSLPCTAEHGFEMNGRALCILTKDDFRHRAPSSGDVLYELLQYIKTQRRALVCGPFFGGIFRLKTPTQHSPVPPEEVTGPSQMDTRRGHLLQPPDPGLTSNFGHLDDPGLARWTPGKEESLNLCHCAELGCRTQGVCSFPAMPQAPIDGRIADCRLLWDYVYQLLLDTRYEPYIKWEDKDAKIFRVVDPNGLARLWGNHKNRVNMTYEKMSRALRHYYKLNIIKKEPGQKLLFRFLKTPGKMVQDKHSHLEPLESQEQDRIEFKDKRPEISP
Summary of the method: as §1

ELF5 = biological target: T6, ELF5 (Homo sapiens, UniProt Q9UKW6-2 1-255)
T6 sequence: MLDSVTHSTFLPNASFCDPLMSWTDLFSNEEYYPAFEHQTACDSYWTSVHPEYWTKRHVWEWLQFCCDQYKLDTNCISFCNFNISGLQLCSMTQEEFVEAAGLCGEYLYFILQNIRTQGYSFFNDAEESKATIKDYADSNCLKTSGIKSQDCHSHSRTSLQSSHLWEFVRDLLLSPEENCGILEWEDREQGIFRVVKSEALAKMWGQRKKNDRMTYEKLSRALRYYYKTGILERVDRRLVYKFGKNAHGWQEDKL
Summary of the method: as §1

ETV3 = biological target: T7, ETV3 (Homo sapiens, UniProt P41162-2 1-143)
T7 sequence: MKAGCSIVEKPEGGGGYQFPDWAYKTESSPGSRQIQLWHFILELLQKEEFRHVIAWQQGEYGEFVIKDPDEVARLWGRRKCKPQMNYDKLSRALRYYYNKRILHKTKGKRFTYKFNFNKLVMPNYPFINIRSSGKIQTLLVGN
Summary of the method: as §1

ETV6 = ETV6 (Homo sapiens, UniProt P41212 1-452)
Summary of the method: as §1

Sequence of ETV1 (P50549 whole entry, the tested form may be a part): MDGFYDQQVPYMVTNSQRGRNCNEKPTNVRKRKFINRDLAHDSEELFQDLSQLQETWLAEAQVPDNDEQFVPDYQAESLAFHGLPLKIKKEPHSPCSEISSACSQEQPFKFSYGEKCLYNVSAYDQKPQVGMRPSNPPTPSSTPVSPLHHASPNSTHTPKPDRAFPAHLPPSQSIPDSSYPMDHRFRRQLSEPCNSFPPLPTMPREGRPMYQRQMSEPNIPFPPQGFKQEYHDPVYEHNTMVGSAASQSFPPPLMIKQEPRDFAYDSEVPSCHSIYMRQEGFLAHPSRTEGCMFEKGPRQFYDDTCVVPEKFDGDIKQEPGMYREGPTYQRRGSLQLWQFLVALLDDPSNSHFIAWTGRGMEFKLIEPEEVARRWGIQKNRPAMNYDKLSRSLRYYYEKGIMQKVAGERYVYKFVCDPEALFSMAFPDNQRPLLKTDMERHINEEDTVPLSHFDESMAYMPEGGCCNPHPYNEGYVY
Sequence of ETV6 (P41212 whole entry): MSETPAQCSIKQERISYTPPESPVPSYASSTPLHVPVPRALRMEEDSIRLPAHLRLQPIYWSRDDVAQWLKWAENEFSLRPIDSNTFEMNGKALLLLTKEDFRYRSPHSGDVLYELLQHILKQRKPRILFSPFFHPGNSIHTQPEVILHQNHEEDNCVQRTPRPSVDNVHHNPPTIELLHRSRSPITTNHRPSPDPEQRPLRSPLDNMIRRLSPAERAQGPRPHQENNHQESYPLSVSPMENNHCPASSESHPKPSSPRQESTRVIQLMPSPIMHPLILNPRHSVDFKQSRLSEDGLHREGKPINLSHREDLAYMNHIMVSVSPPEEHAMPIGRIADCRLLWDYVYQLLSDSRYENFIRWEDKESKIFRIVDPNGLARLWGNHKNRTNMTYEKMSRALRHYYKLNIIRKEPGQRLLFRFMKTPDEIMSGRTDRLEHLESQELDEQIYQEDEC

AATTTT
binding signal (ETV1): 1.23 fold enrichment (6-mer frequency, TF over GST control) | binding signal (ERF): 1.36 fold enrichment (6-mer frequency, TF over GST control) | binding signal (ETV3L): 1.3 fold enrichment (6-mer frequency, TF over GST control) | binding signal (ETS2): 1.23 fold enrichment (6-mer frequency, TF over GST control) | binding signal (SPDEF): 1.22 fold enrichment (6-mer frequency, TF over GST control) | binding signal (ETV7): 1.14 fold enrichment (6-mer frequency, TF over GST control) | binding signal (ELF5): 1.23 fold enrichment (6-mer frequency, TF over GST control) | binding signal (ETV3): 1.2 fold enrichment (6-mer frequency, TF over GST control) | binding signal (ETV6): 1.13 fold enrichment (6-mer frequency, TF over GST control)
